# Several values for one entry are separate records, joined by “and”; a condition that tells them apart may be missing. Equal values may be shown once. Results filed as inconclusive are left out. Entries that show only a call come without a potency. A number with no mark means an inactive call. Activity calls are given as the source filed them. Unless noted, calls follow the shape of the dose curve; as a rule, active = well fitted curve in the direction sought with a large enough effect; inconclusive = small, poorly fitted or top-dose-only effect, or another doubt; inactive = no such curve, though single readings can be large; an effect the other way counts as inactive or inconclusive.
# What was measured:
# [1] = target: Cellular tumor antigen p53 (Homo sapiens) (UniProt P04637); test: Primary qHTS for small molecule compounds that upregulate eGFP-tagged delta133p53alpha (in N-terminal) cells. (AID 2060322); conditions: NCI-H358 eGFP-delta133p53alpha fluorescence, 24 h; activation: active compounds read high; also: series mostly up to about 56 µM; nearly all actives have a fitted effect of over 75% in size
# Chain of Cellular tumor antigen p53 (Homo sapiens) (P04637 whole entry, looked up): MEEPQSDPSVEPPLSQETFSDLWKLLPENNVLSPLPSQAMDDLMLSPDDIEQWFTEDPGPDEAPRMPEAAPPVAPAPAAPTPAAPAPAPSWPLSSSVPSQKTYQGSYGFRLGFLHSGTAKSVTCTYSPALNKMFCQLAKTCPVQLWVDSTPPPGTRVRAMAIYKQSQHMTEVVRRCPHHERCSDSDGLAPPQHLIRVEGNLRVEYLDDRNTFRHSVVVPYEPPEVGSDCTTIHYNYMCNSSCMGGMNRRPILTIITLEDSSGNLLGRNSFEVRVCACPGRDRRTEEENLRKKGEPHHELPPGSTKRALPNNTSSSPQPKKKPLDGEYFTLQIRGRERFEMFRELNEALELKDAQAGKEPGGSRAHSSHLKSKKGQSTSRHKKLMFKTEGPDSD
# How it was run: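 NCI-H358 cells pre-induced 24 h with 10 ng/ml doxycycline to express N-terminal eGFP-delta133p53alpha, then dosed 24 h at 37C without doxycycline; fixed, Hoechst-stained, GFP intensity by laser scanning cytometry, normalized to DMSO (0%) and 57.5 uM 5-azacytidine (100%).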
# [2] = target: Cellular tumor antigen p53 (Homo sapiens) (UniProt P04637); test: Primary qHTS for small molecule compounds that upregulate eGFP-tagged delta133p53alpha (in C-terminal) cells. (AID 2060324)
# How it was run: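 In this qHTS, GFP-tagged delta133p53alpha levels are measured in fixed NCI-H358 cells after 24 h compound exposure at 37 °C. The cells are pre-induced with 100 ng/ml doxycycline, and signal is normalized to DMSO-treated wells as 0%.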
# [3] = target: Aldehyde dehydrogenase, mitochondrial (Homo sapiens) (UniProt P05091); test: qHTS for Inhibitors of the Aldehyde Dehydrogenase Family (ALDH2) Validation screens (AID 2061302; active = well fitted inhibition curve with a large enough effect; title and protocol of this record describe different tests)
# [4] = target: Retinaldehyde dehydrogenase 3 (Homo sapiens) (UniProt P47895); test: qHTS for Inhibitors of the Aldehyde Dehydrogenase Family (ALDH1A3) Validation screen (AID 2061312); also: nearly all actives have a fitted effect of over 45% in size
# [5] = BET inhibitor-based combinations targeting novel dependencies in MECOM-rearranged (r) AML: SET-2 cell line (AID 2202231); conditions: SET-2 AML cells viability, CellTiter-Glo luminescence, 48 h; viability: active compounds read low, concentration not given here; also: nearly all actives have a fitted effect of over 35% in size; also: potency is read from the fitted curve at half-maximal effect
# How it was run: (§1)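 AML cell lines seeded at 500 cells/well, treated with 11-point dose curves for 48 h. Viability by CellTiter-Glo luminescence, normalised to DMSO and empty wells; activity expressed as AUC and per-cell-line Z-transformed AUC.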
# [6] = BET inhibitor-based combinations targeting novel dependencies in MECOM-rearranged (r) AML: OCI-AML3 cell line (AID 2202232); conditions: Potency: OCI-AML3 viability; also: nearly all actives have a fitted effect of over 35% in size; also: potency is read from the fitted curve at half-maximal effect
# How it was run: as §1
# [7] = BET inhibitor-based combinations targeting novel dependencies in MECOM-rearranged (r) AML: MV-4-11 cell line (AID 2202233); also: nearly all actives have a fitted effect of over 45% in size; also: potency is read from the fitted curve at half-maximal effect
# How it was run: (§2)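 Cells at 500/well were exposed for 48 hr to MIPE v5.0 drugs as 11-point dose curves. Viability was read by CellTiter-Glo luminescence and normalized to DMSO and empty-well controls. Activity was expressed as AUC and per-cell-line Z-AUC.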
# [8] = BET inhibitor-based combinations targeting novel dependencies in MECOM-rearranged (r) AML: HNT-34 cell line (AID 2202234); also: nearly all actives have a fitted effect of over 35% in size; also: potency is read from the fitted curve at half-maximal effect
# How it was run: as §2
# [9] = BET inhibitor-based combinations targeting novel dependencies in MECOM-rearranged (r) AML: UCSD-AML1 cell line (AID 2202235); also: nearly all actives have a fitted effect of over 40% in size; also: potency is read from the fitted curve at half-maximal effect
# How it was run: as §2
# [10] = BET inhibitor-based combinations targeting novel dependencies in MECOM-rearranged (r) AML: AML-191 cell line (AID 2202236; also: nearly all actives have a fitted effect of over 35% in size; also: potency is read from the fitted curve at half-maximal effect)
# How it was run: as §1
# [11] = BET inhibitor-based combinations targeting novel dependencies in MECOM-rearranged (r) AML: AML-194 cell line (AID 2202237; also: nearly all actives have a fitted effect of over 40% in size; also: potency is read from the fitted curve at half-maximal effect)
# How it was run: as §1
# [12] = target: Retinaldehyde dehydrogenase 3 (Homo sapiens) (UniProt P47895); test: qHTS for Inhibitors of the Aldehyde Dehydrogenase Family (ALDH1A3) Primary screen (AID 2061315)
compound,measurement,setting,value
Nc1nc2c(ncn2COC(CO)CO)c(=O)[nH]1,activation,[1],-11.7%
same,Potency,[2],inactive
same,Potency,[3],inactive
same,Potency,[4],inactive
same,viability,[5],113%
same,Potency,[6],inactive
same,Potency,[7],inactive
same,Potency,[8],inactive
same,Potency,[9],inactive
same,Potency,[10],inactive
same,Potency,[11],inactive
CC(CCc1ccccc1)NCC(O)c1ccc(O)c(C(N)=O)c1 (centres undefined),activation,[1],11.5% and 18%
same,Potency,[2],inactive
same,Potency,[3],inactive
same,Potency,[4],inactive
same,Potency,[12],inactive
N=c1nc(N2CCCCC2)cc(N)n1O,activation,[1],-6.36% and -9.21% and -2.97%
same,Potency,[2],inactive
same,Potency,[3],inactive
same,Potency,[4],inactive
COc1cc([C@@H]2c3cc4c(cc3[C@H](O)C3COC(=O)[C@@H]32)OCO4)cc(OC)c1OC (some centres undefined),activation,[1],-47.3%
same,Potency,[2],inactive
same,Potency,[3],inactive
same,Potency,[4],inactive
COC(=O)Nc1nc2ccc(C(=O)c3cccs3)cc2[nH]1,activation,[1],-4.18%
same,Potency,[2],inactive
same,Potency,[3],inactive
same,Potency,[4],inactive
same,Potency,[5],0.209 µM (active)
same,Potency,[6],0.0934 µM (active)
same,Potency,[7],0.118 µM (active)
same,Potency,[8],0.0833 µM (active)
same,Potency,[9],0.0833 µM (active)
same,Potency,[10],0.0661 µM (active)
CNCC[C@H](Oc1ccc(C(F)(F)F)cc1)c1ccccc1,activation,[1],-46.5%
same,Potency,[2],inactive
same,Potency,[3],inactive
same,Potency,[4],inactive
CCCCCCCC/C=C\CCCCCCCC(=O)NCCc1ccc(O)c(O)c1,activation,[1],9.28%
same,Potency,[2],inactive
same,Potency,[3],inactive
same,Potency,[4],inactive
CCCN(CC1CC1)c1nc(C)nc(Nc2c(Cl)cc(Cl)cc2Cl)c1Cl,activation,[1],-22.7%
same,Potency,[2],inactive
same,Potency,[3],inactive
same,Potency,[4],inactive
Cc1cc(Cl)ccc1OCCCC(=O)NO,activation,[1],35.3% and -37.1% and -6.7%
same,Potency,[2],inactive
same,Potency,[3],inactive
same,Potency,[4],inactive
same,Potency,[5],1.32 µM (active)
same,Potency,[6],20.9 µM (active)
same,Potency,[7],18.6 µM (active)
same,Potency,[8],1.48 µM (active)
same,Potency,[9],3.72 µM (active)
same,Potency,[10],3.72 µM (active)
same,Potency,[11],4.17 µM (active)
O=[N+]([O-])c1cccc2c(Br)[nH]nc12,activation,[1],-55.3%
same,Potency,[2],inactive
same,Potency,[3],inactive
same,Potency,[4],inactive
CNC1(C)C2CCC(C2)C1(C)C (centres undefined),activation,[1],-45.5%
same,Potency,[2],inactive
same,Potency,[3],inactive
same,Potency,[4],inactive
NCCS(=O)(=O)O,activation,[1],-4.87% and 12%
same,Potency,[2],inactive
same,Potency,[3],inactive
same,Potency,[4],inactive
same,viability,[5],125%
same,Potency,[6],inactive
same,Potency,[7],inactive
same,Potency,[8],inactive
same,Potency,[9],inactive
same,Potency,[10],inactive
same,Potency,[11],inactive
OC1(c2ccc(Cl)cc2)CCN(Cc2c[nH]c3ccccc23)CC1,activation,[1],-4.41%
same,Potency,[2],inactive
same,Potency,[3],inactive
same,Potency,[4],inactive
N=C(N)c1ccccc1,activation,[1],-12.8%
same,Potency,[2],inactive
same,Potency,[3],inactive
same,Potency,[4],inactive
CCCCCCCCCCCCCCSCC(=O)O,activation,[1],-11%
same,Potency,[2],inactive
same,Potency,[3],inactive
same,Potency,[4],inactive
O=C(c1ccc2c(c1)OCCO2)N1CCCCC1,activation,[1],8.27%
same,Potency,[2],inactive
same,Potency,[3],inactive
same,Potency,[4],inactive
CCn1cc(C(=O)O)c(=O)c2cc(F)c(N3CCNC(C)C3)c(F)c21 (centres undefined),activation,[1],-0.837% and 16.4% and -15.6%
same,Potency,[2],inactive
same,Potency,[3],inactive
same,Potency,[4],inactive
same,viability,[5],95.2%
same,Potency,[6],inactive
same,Potency,[7],inactive
same,Potency,[8],inactive
same,Potency,[9],inactive
same,Potency,[10],inactive
same,Potency,[11],inactive
C[C@]12CCC(=O)C=C1CC[C@@H]1[C@@H]2CC[C@@]2(C)[C@H]1CC[C@]2(O)C(=O)CO,activation,[1],12.6% and 23.7%
same,Potency,[2],inactive
same,Potency,[3],inactive
same,Potency,[4],inactive
CCCCN(CCCC)CC(O)c1cc(Cl)cc2c1-c1ccc(Cl)cc1/C2=C/c1ccc(Cl)cc1 (centres undefined),activation,[1],22.6% and -82.3%
same,Potency,[2],inactive
same,Potency,[3],inactive
same,Potency,[4],inactive
same,viability,[5],104%
same,Potency,[6],inactive
same,Potency,[7],inactive
same,Potency,[8],inactive
same,Potency,[9],inactive
same,Potency,[10],inactive
same,Potency,[11],inactive
O=C1CCC(N2C(=O)c3ccccc3C2=O)C(=O)N1 (centres undefined),activation,[1],-0.565% and -9.78% and -7.37%
same,Potency,[2],inactive
same,Potency,[3],inactive
same,Potency,[4],inactive
same,viability,[5],112%
same,Potency,[6],inactive
same,Potency,[7],inactive
same,Potency,[8],inactive
same,Potency,[9],inactive
same,Potency,[10],inactive
same,Potency,[11],inactive
O=C(O)c1cccnc1C(=O)O,activation,[1],-17.2%
same,Potency,[2],inactive
same,Potency,[3],inactive
same,Potency,[4],inactive
Cc1cc(NC2CCCCC2)nc(-n2nc(C)cc2C)n1,activation,[1],-20.8%
same,Potency,[2],inactive
same,Potency,[3],inactive
same,Potency,[4],inactive
CCCNCC(O)COc1ccccc1C(=O)CCc1ccccc1 (centres undefined),activation,[1],15% and -5.02% and 3.52%
same,Potency,[2],inactive
same,Potency,[3],inactive
same,Potency,[4],inactive
same,viability,[5],84.2%
O=C(CCNNC(=O)c1ccncc1)NCc1ccccc1,activation,[1],-11.9% and -31.2%
same,Potency,[2],inactive
same,Potency,[3],inactive
same,Potency,[4],inactive
CCN(CC)CCCN(c1ccccc1)C1Cc2ccccc2C1,activation,[1],-2.82% and -37.7%
same,Potency,[2],inactive
same,Potency,[3],inactive
same,Potency,[4],inactive
COc1cccc(OC)c1OCCNCC1CSc2ccccc2O1 (centres undefined),activation,[1],20.5%
same,Potency,[2],inactive
same,Potency,[3],inactive
same,Potency,[4],inactive
